Most compounds without a hit are left out; they make up all but 1.3% or so of the library.
Mtb UGM inh = Mtb UDP-galactopyranose mutase inhibition | purified UGM, fluorescence polarization probe displacement | P9WIQ1 | inhibition, % at 10 µM | 320,000 compounds, 0.06% hits; in the data active = inhibition above about 10%, passing the limit was not always enough; inconclusive = no clear call, values can overlap the other calls
RecA intein inh = blocks M. tuberculosis RecA intein splicing. cell-free RecA intein splicing, fluorescence. inhibition, % (concentration not given with the values). 290,000 compounds, 0.75% hits; in the data active = inhibition above about 30%; inconclusive = no clear call, values can overlap the other calls;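 note: 0% = vehicle wells and 100% = reference inhibitor control wells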
FadD28 binding = inhibitors of Mycobacterium tuberculosis FadD28 bisubstrate binding; FadD28 bisubstrate probe binding, fluorescence polarization; inhibition, % at 12.5 µM; 360,000 compounds, 0.22% hits; AID 588549; in the data active = inhibition above about 8.5%, passing the limit was not always enough; inconclusive = no clear call, values can overlap the other calls
BJeLR viability = BJeLR cell viability loss | BJeLR (HRASV12) viability, CellTiter-Glo ATP luminescence, 48 h | inhibition, % (no concentration beside the values) | 300,000 compounds, 0.17% hits; in the data active = inhibition above about 50%; inconclusive = no clear call, values can overlap the other calls
PrP UTR inh = suppresses PrP 5' UTR mRNA reporter expression | cell-based PrP 5' UTR mRNA reporter, plate reader | inhibition, % (no concentration beside the values) | 340,000 compounds, 0.35% hits | AID 488862; in the data active = inhibition above about 52%; note: 0 = median of the neutral control wells
Rv3671c inh = inhibits the M. tuberculosis serine protease Rv3671c. P9WHR9. 320,000 compounds, 0.048% hits. inhibition, % at 5.96 µM. AID 2606; in the data active = inhibition above about 38%;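 note: extracellular domain of Rv3671c used as enzyme; 0% = enzyme with DMSO and 100% = no enzyme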
Target sequence (P9WHR9 whole entry, looked up, the tested form may be a part): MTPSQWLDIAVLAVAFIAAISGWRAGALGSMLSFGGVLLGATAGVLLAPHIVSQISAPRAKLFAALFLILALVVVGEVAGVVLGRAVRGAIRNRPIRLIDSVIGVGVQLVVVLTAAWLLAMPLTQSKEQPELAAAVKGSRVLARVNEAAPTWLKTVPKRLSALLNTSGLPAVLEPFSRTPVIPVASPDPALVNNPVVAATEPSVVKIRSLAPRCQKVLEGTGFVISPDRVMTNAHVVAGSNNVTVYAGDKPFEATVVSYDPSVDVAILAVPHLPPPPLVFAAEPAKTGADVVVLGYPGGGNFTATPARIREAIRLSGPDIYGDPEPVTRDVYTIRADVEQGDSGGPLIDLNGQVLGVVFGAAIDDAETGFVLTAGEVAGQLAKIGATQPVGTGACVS
GFP chromophore = counter-screen GFP chromophore formation inhibition. shares compounds with RecA intein inh. cell-free GFP chromophore formation, fluorescence. EC50, µM. 2,100 compounds, 83% hits. AID 434968; call rule not given here
* = called active by the depositor; u = inconclusive; x = no result shown.

SMILES	Mtb UGM inh	RecA intein inh	FadD28 binding	BJeLR viability	PrP UTR inh	Rv3671c inh	GFP chromophore
C#CCOCCOCCOCCNc1nc(N2CCN(C(=O)CCCCCCCCCCNC(=O)[C@@H](CCSC)n3cc(CCO)nn3)CC2)nc(N2CCN(C(=O)CCCCCCCCCCNC(=O)[C@H](CCCN=C(N)N)n3cc(C[C@@H](C)CC)nn3)CC2)n1	-1.9	x	11.5*	x	-14.3	-66.0	x
CCc1ccc(Nc2cc(C)nc3ncnn23)cc1	-3.1	-0.9	-2.6	-4.8	12.8	2.8	x
CC(C)Cn1c(C(C)C)nc([N+](=O)[O-])c1S(=O)(=O)c1ccc(F)cc1	-1.6	51.0*	-1.4	-0.1	-25.9	-2.5	>38
O=C1NC(=O)C(=Cc2ccc(Oc3ccc([N+](=O)[O-])cc3)cc2)C(=O)N1	-2.8	68.4*	-0.1	1.5	-31.2	-160.3	>38
Cn1cnc2nc[nH]c2c1=S	x	x	0.1	x	-11.1	x	x
O=C1c2ccccc2C(=O)c2c1ncn2-c1ccccc1	0.1	36.9*	-0.4	3.5	-19.0	-4.1	>38
CC1CC(=O)c2c(cc3c(-c4c(O)cc(O)c5c(O)c6c(cc45)OC(C)CC6=O)c(O)cc(O)c3c2O)O1 (configuration not stated)	5.2	95.7*	13.2*	-11.3	-28.5	34.6	2.5*
Cc1c(NC(=O)c2cccc(NC(=O)COc3cccc(Br)c3)c2)c(=O)n(-c2ccccc2)n1C	1.6	x	-2.0	x	-6.5	-4.1	x
CC(=O)Nc1cccc(NC(=O)CSc2ncc(C(=O)Nc3ccccc3)c(=O)n2C)c1	-1.2	47.2*	-2.7	17.7	-13.3	-2.6	39.7*
Cc1onc(-c2ccccc2)c1C(=O)n1nnc2ccccc21	-1.0	30.7*	-3.6	-1.7	-15.3	2.2	35.4*
COCCN(CC(=O)Nc1cccc(C)c1C)C(=O)/C=C/c1ccc2c(c1)OCCO2	x	x	-1.3	x	x	x	x
Cc1ccc(-c2noc(-c3ccccc3C(=O)N3CCOCC3)n2)cc1	2.1	-3.1	0.3	-2.9	x	-2.5	>38
Clc1cc(Cl)cc(Nc2ccccc2CN(C/C=C/c2ccc3c(c2)OCO3)Cc2ccccc2)c1	x	x	-1.4	x	x	x	x
O=C(CNC(=O)C(c1ccccc1)c1ccccc1)N/N=C/c1cccnc1	-3.0	-0.2	-2.1	14.0	-18.1	-0.9	x
CCOC(=O)C1(CCOc2ccccc2)CCN(Cc2ccc(O)c(Cl)c2)CC1	-2.2	42.7*	-5.2	8.6	-16.5	x	>38
COc1cccc(Nc2c([N+](=O)[O-])cncc2[N+](=O)[O-])c1	1.8	54.0*	-1.7	15.9	-16.0	8.3	20.7*
O=C(Cc1cccc(NC(=O)C2CCCN(C(=O)C3CCC3)C2)c1)Nc1cccc(C(=O)N2CCOCC2)c1 (configuration not stated)	x	x	-2.1	x	-6.6	x	x
CCCCCCCCOC(=O)c1c(CSC(=N)N)n(C)c2cc(Br)c(OC(C)=O)cc12	-1.9	90.0*	-12.8	10.2	x	13.4	2.43*
Cc1cccc(NC(=O)COc2coc(CN3CCN(c4ccccc4)CC3)cc2=O)c1	2.9	1.1	-1.1	5.2	-2.3	8.5	x
O=C(CNC(=O)C1COc2ccccc2O1)N/N=C\c1ccccc1Cl (configuration not stated)	4.2	0.1	-1.2	8.6	-5.7	-12.4	>38
Cc1cc(=O)n(-c2ccccc2Cl)[nH]1	-2.3	87.3*	0.6	3.6	-31.9	-159.1	17.9*
Cc1cccc(NC2=C/C(=N/S(=O)(=O)c3cccs3)c3ccccc3C2=O)c1	0.7	x	-0.2	x	-65.2	-107.2	x
COc1cccc(C(O)c2nc(-c3ccc(OC)nc3)cs2)c1 (configuration not stated)	x	x	-0.9	x	x	x	x
Cc1nn(-c2ccccc2)c2c1C(c1cccs1)C(C#N)=C(N)O2 (configuration not stated)	2.0	91.9*	-1.6	-3.0	-3.7	-1.8	9.81*
CC(=O)c1cccc(NC(=O)CSc2ncc(C(=O)Nc3ccccc3)c(=O)n2C)c1	0.5	37.5*	0.3	10.3	-14.3	4.8	>38
SMILES	Mtb UGM inh	RecA intein inh	FadD28 binding	BJeLR viability	PrP UTR inh	Rv3671c inh	GFP chromophore
Cc1ccccc1C(=O)NNC(=S)NC(=O)COc1ccccc1	2.2	40.3*	-3.2	-2.2	-17.2	-14.3	30.8*
CCN1C(=O)c2cccc3c(Cl)ccc(c23)C1=O	1.6	1.3	-3.3	2.8	-25.4	4.9	x
CCOC(=O)c1ccc(-n2[nH]c(-c3ccccc3)cc2=O)cc1	-1.1	66.7*	-1.9	-5.5	-22.9	-52.0	3.34*
Cc1ccc(Nc2cc(C)nn2-c2nc(C)cc(=O)[nH]2)cc1	3.0	39.3*	1.3	39.7	28.5	0.1	>38
Nc1ccc(N)c(C(=O)O)c1	1.4	56.8*	u	-5.8	5.8	-4.5	9.73*
COc1ccc(N2CCN(c3ncnc4c3[nH]c3ccccc34)CC2)cc1	0.0	-3.2	-2.7	8.2	-9.4	1.4	x
Cc1ccc(NC2=C/C(=N\S(=O)(=O)c3cccs3)c3ccccc3C2=O)c(C)c1	-3.5	41.4*	-1.2	41.4	-41.2	-117.3	0.311*
COc1cccc(/C=C(/C#N)c2ccc(F)cc2)c1OCc1cccc(C(=O)O)c1	0.6	0.1	-4.4	6.2	3.4	-10.0	x
N#C/C(=C/c1cccn1-c1cccc(C(=O)O)c1)c1ccc(F)cc1	x	44.8*	-5.8	2.5	-7.9	x	>38
CC(C)(C)Cc1c(-c2cccc(Cl)c2)nc2ccc(Br)cn12	x	x	-2.0	x	x	x	x
COC(=O)c1c(C)oc2ccc(N(C(=O)c3ccncc3)S(=O)(=O)c3ccccc3)cc12	-3.4	29.0	-3.2	-2.1	-2.2	-8.0	x
Cc1ccc2c(c1)=N/C(=N\c1[nH]c(O)c3ccccc13)N=2	x	x	-2.1	x	x	x	x
COc1ccc(-c2csc(Nc3ccc(S(=O)(=O)Nc4cc(OC)nc(OC)n4)cc3)n2)cc1	-2.1	10.0	11.9*	4.2	-17.5	14.8	x
CC(=O)N1N=C(c2ccco2)CC1c1cccs1 (configuration not stated)	-0.7	1.0	-3.5	-6.4	-27.0	-2.6	x
COCCNC(=O)C1CCCN(C(=O)c2ccc3sccc3c2)CC1 (configuration not stated)	x	x	-1.3	x	x	x	x
O=C(O)c1cc(N/N=C/c2ccc(OCc3ccccc3)cc2)ccc1Cl	1.1	2.4	3.3	-30.7	-55.3	3.7	x
CC(C)Oc1ccc(S(=O)(=O)N2CCOCC2)cc1NC(=O)CCCSc1ccccc1	x	x	1.0	x	3.4	x	x
CC(=O)Nc1ccc(NC(=O)CSc2ncc(C(=O)Nc3ccc(F)cc3)c(=O)n2C)cc1	0.1	31.8*	-1.6	-10.1	-26.9	-5.9	>38
O=C(NNC(=O)c1ccc2ccccc2c1O)c1ccccc1Cl	2.7	34.6*	-2.1	9.0	-54.7	-4.2	>38
Cc1cc(=O)[nH]c(N/N=C/c2ccccn2)n1	2.4	-10.7	0.5	24.2	14.7	-0.7	x
C#CCOc1ccc(C2C(C#N)=C(N)Oc3cc(O)ccc32)cc1 (configuration not stated)	-0.3	-5.1	1.8	-3.0	-2.7	5.0	x
